# PubChem BioAssay (Tox21)
# Records with an inconclusive call do not appear. A call without a number means that no potency is given here. Calls of active or inactive are those of the source. Calls follow the shape of the full dose curve.
# Target: Acetylcholinesterase (Homo sapiens) (UniProt P22303)
# Experiment: Acetylcholinesterase (AChE) small molecule antagonists: colormetric cell-based qHTS assay (AID 1347395); also: nearly all actives have a fitted effect of over 30% in size
# Conditions: SH-SY5Y cells AChE activity, colorimetric (Ellman); series mostly up to 115 µM
# Outline: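 After overnight attachment at 37 C, SH-SY5Y cells get 30 min compound exposure; detection cocktail (acetylthiocholine, DTNB) then incubates 90 min at 37 C, and absorbance reflects AChE-generated thiocholine.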
# Acetylcholinesterase (Homo sapiens), sequence (P22303 whole entry, looked up): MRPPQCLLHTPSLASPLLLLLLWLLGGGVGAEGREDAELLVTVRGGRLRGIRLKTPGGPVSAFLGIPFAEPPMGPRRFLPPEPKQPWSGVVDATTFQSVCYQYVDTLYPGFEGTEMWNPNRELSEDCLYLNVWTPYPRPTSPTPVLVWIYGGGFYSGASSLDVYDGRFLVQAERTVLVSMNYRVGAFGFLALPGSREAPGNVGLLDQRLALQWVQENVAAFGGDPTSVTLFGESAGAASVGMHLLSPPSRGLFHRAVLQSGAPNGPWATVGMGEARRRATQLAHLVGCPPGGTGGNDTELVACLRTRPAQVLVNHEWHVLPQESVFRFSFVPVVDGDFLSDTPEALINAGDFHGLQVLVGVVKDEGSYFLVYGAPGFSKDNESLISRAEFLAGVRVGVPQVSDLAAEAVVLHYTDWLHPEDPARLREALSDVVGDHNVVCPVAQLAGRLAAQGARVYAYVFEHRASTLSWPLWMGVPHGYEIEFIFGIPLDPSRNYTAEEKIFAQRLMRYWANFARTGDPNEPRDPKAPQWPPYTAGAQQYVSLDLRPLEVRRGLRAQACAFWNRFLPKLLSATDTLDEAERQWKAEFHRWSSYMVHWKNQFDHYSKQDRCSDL
row,Compound,Potency
1,Oc1cccc(O)c1O,inactive
2,CC(C)c1ccc2oc3nc(N)c(C(=O)O)cc3c(=O)c2c1,inactive
3,CCC1(CO)COCOC1,inactive
4,CCC(CO)(CO)[N+](=O)[O-],inactive
5,CCCN(CCC)CCc1cccc2c1CC(=O)N2,inactive
6,CC(C)C(=O)OCCc1ccccc1,inactive
7,COc1cccc([C@H](O)C2CCN(CCc3ccc(F)cc3)CC2)c1OC,inactive
8,Nc1ccn([C@@H]2O[C@H](CO)[C@@H](O)C2(F)F)c(=O)n1,inactive
9,CO[C@@H]1COCC[C@@H]1N[C@@H]1CC[C@@](C(=O)N2CCc3ncc(C(F)(F)F)cc3C2)(C(C)C)C1,inactive
10,CN1C(C)(C)CCCC1(C)C,inactive
11,COC(=O)[C@H]1[C@H]2C[C@@H]3c4[nH]c5cc(OC)ccc5c4CCN3C[C@H]2C[C@@H](OC(=O)COc2ccc(OC)cc2)[C@@H]1OC,inactive
12,CCCCCCCCN1CCCC1=O,inactive
13,CC(C)C(C)C,inactive
14,C=C(C)C1CC=C(C)C(O)C1 (configuration not stated),inactive
15,CCC(C)(CCC(C)C)C(=O)O (configuration not stated),inactive
16,O=C(O)c1cccnc1C(=O)O,inactive
17,COc1ccc(CCC(=O)c2c(O)cc(O[C@@H]3O[C@H](CO)[C@@H](O)[C@H](O)[C@H]3O[C@@H]3O[C@@H](C)[C@H](O)[C@@H](O)[C@H]3O)cc2O)cc1O,inactive
